In PubChem BioAssay AID1159580 (chemical genetic matrix, 2015):
“And” between values parts separate entries of the source, which are not always exact repeats. Equal values may be shown once. The campaign covered roughly 5,500 compounds. About 2,000 (36%) were called active. Roughly 18% stayed inconclusive and do not appear here. No stated cut-off is given here; in the data, active means normalized growth mostly below about 0.91 (no sharp cut-off); inconclusive means no clear call, values can overlap the other calls; inactive means mostly above about 0.92. Some of the results follow.

Test: chemical genetic growth profiling, strain panel (AID 1159580);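 further: tested at 20 µM; growth read once vehicle control cultures reached saturation at 30 °C; 1 = growth at the plate median or of vehicle wells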
Conditions: S. cerevisiae deletion strains, growth OD
[1] = locus YAL013W, strain DEP1, stronger effect = lower value
[2] = locus YMR307W, strain GAS1, stronger effect = lower value
[3] = locus YNL128W, strain TEP1, stronger effect = lower value

Measured: normalized growth

NO
inactive: [1] 0.994 | locus YAL040C, strain CLN3, stronger effect = lower value 0.946 | locus YCL061C, strain MRC1 (second series), stronger effect = lower value 1.01 | locus YDR363W, strain ESC2, stronger effect = lower value 0.997 | locus YER002W, strain NOP16, stronger effect = lower value 1.01 | locus YGR229C, strain SMI1, stronger effect = lower value 1.1 | locus YJR075W, strain HOC1, stronger effect = lower value 1.02 | locus YMR263W, strain SAP30, stronger effect = lower value 1.01 | [2] 1.02 | [3] 0.998 | locus YNL153C, strain GIM3, stronger effect = lower value 0.988 | locus YNL175C, strain NOP13, stronger effect = lower value 1.01 | locus YNL197C, strain WHI3, stronger effect = lower value 0.976 | locus YNL224C, strain SQS1, stronger effect = lower value 1 | locus YOR083W, strain WHI5 (second series), stronger effect = lower value 0.946 | locus YPL055C, strain LGE1, stronger effect = lower value 1.01 | locus YPL241C, strain CIN2, stronger effect = lower value 1

COC(=O)C[C@H]1C(C)(C)C(=O)[C@@H]2CC3C4=CC(=O)O[C@@H](c5ccoc5)[C@]4(C)CCC3[C@@]1(C)C2=O (stereo not given in full)
inactive: [1] 0.98 | locus YAL021C, strain ccr4, stronger effect = lower value 0.967 | locus YAL026C, strain drs2, stronger effect = lower value 0.969 | locus YAL030W, strain snc1, stronger effect = lower value 0.979 | locus YBL061C, strain skt5, stronger effect = lower value 0.985 | locus YBR009C, strain hhf1, stronger effect = lower value 0.985 | locus YBR021W, strain FUR4, stronger effect = lower value 0.998 | locus YBR023C, strain chs3, stronger effect = lower value 0.99 | locus YBR171W, strain sec66, stronger effect = lower value 0.995 | locus YBR229C, strain ROT2, stronger effect = lower value 0.944 | locus YBR231C, strain swc5, stronger effect = lower value 0.998 | locus YBR279W, strain paf1, stronger effect = lower value 0.996 | locus YCL011C, strain gbp2, stronger effect = lower value 0.988 | locus YCL016C, strain dcc1, stronger effect = lower value 0.989 | locus YCL029C, strain bik1, stronger effect = lower value 0.973 | locus YCL061C, strain MRC1, stronger effect = lower value 0.976 | locus YCL069W, strain vba3, stronger effect = lower value 0.99 | locus YCR088W, strain abp1, stronger effect = lower value 0.98 | locus YDL005C, strain med2, stronger effect = lower value 0.978 | locus YDL035C, strain GPR1, stronger effect = lower value 0.959 | locus YDL040C, strain nat1, stronger effect = lower value 0.99 | locus YDL074C, strain BRE1, stronger effect = lower value 0.954 | locus YDL101C, strain DUN1, stronger effect = lower value 0.987 | locus YDL185W, strain tfp1, stronger effect = lower value 0.954 | locus YDL192W, strain arf1, stronger effect = lower value 0.985 | locus YDR001C, strain nth1, stronger effect = lower value 0.975 | locus YDR069C, strain doa4, stronger effect = lower value 0.977 | locus YDR101C, strain arx1, stronger effect = lower value 0.985 | locus YDR137W, strain rgp1, stronger effect = lower value 0.947 | locus YDR159W, strain sac3, stronger effect = lower value 0.97 | locus YDR162C, strain NBP2, stronger effect = lower value 0.96 | locus YDR195W, strain ref2 0.972 | locus YDR297W, strain sur2, stronger effect = lower value 1.05 | locus YDR318W, strain mcm21, stronger effect = lower value 0.98 | locus YDR334W, strain swr1, stronger effect = lower value 0.972 | locus YDR335W, strain msn5, stronger effect = lower value 0.983 | locus YDR388W, stronger effect = lower value 0.988 | locus YDR392W, strain spt3, stronger effect = lower value 0.993 | locus YDR502C, strain sam2, stronger effect = lower value 0.995 | locus YEL003W, strain gim4, stronger effect = lower value 0.989 | locus YEL037C, strain rad23, stronger effect = lower value 0.985 | locus YEL061C, strain CIN8 (second series), stronger effect = lower value 0.982 | locus YEL061C, strain CIN8, stronger effect = lower value 0.978 | locus YER015W, strain faa2, stronger effect = lower value 0.999 | locus YER016W, strain bim1, stronger effect = lower value 0.985 | locus YER110C, stronger effect = lower value 0.964 | locus YER111C, strain swi4, stronger effect = lower value 0.978 | locus YER155C, strain BEM2 (second series), stronger effect = lower value 0.978 | locus YER155C, strain BEM2, stronger effect = lower value 0.995 | locus YER167W, strain BCK2, stronger effect = lower value 0.978 | locus YFR010W, strain ubp6, stronger effect = lower value 0.964 | locus YGL078C, strain dbp3, stronger effect = lower value 0.97 | locus YGL086W, strain mad1, stronger effect = lower value 0.975 | locus YGL167C, strain pmr1, stronger effect = lower value 0.977 | locus YGL173C, strain kem1, stronger effect = lower value 0.982 | locus YGL227W, strain vid30, stronger effect = lower value 0.99 | locus YGL240W, strain doc1, stronger effect = lower value 1 | locus YGL248W, strain PDE1, stronger effect = lower value 0.971 | locus YGL253W, strain hxk2, stronger effect = lower value 0.98 | locus YGR135W, strain pre9, stronger effect = lower value 1.04 | locus YGR252W, strain gcn5, stronger effect = lower value 1.04 | locus YHR013C, strain ard1, stronger effect = lower value 0.983 | locus YHR027C, strain rpn1, stronger effect = lower value 0.979 | locus YHR030C, strain SLT2, stronger effect = lower value 0.979 and 0.991 | locus YHR079C, strain IRE1 (second series), stronger effect = lower value 0.969 | locus YHR079C, strain IRE1, stronger effect = lower value 0.979 | locus YHR094C, strain hxt1, stronger effect = lower value 0.97 | locus YHR129C, strain ARP1, stronger effect = lower value 0.987 | locus YHR142W, strain chs7, stronger effect = lower value 0.983 | locus YHR200W, strain rpn10, stronger effect = lower value 0.981 | locus YIL066C, strain RNR3, stronger effect = lower value 0.952 | locus YIL073C, strain SPO22, stronger effect = lower value 0.957 | locus YIL125W, strain kgd1, stronger effect = lower value 0.982 | locus YIR030C, strain dcg1, stronger effect = lower value 0.985 | locus YJL092W, strain hpr5, stronger effect = lower value 0.981 | locus YJL095W, strain BCK1 (second series), stronger effect = lower value 0.983 | locus YJL095W, strain BCK1, stronger effect = lower value 1.01 and 0.983 | locus YJL115W, strain asf1, stronger effect = lower value 0.964 | locus YJL129C, strain trk1, stronger effect = lower value 0.965 | locus YJL134W, strain LCB3, stronger effect = lower value 0.97 | locus YJL154C, strain vps35, stronger effect = lower value 0.99 | locus YJL164C, strain tpk1, stronger effect = lower value 0.988 | locus YJL166W, strain qcr8, stronger effect = lower value 0.989 | locus YJL168C, strain set2, stronger effect = lower value 0.991 | locus YJL187C, strain SWE1 (second series), stronger effect = lower value 0.993 | locus YJL187C, strain SWE1, stronger effect = lower value 0.998 | locus YJR066W, strain TOR1, stronger effect = lower value 0.943 | locus YKL009W, strain mrt4, stronger effect = lower value 0.956 | locus YKL068W, stronger effect = lower value 0.979 | locus YKL085W, strain MDH1 (second series), stronger effect = lower value 0.986 | locus YKL085W, strain MDH1, stronger effect = lower value 0.986 | locus YKL160W, strain elf1, stronger effect = lower value 0.992 | locus YKL190W, strain CNB1, stronger effect = lower value 0.98 | locus YKR001C, strain vps1, stronger effect = lower value 0.979 | locus YKR026C, strain gcn3, stronger effect = lower value 0.984 | locus YKR091W, strain srl3, stronger effect = lower value 0.984 | locus YLL001W, strain dnm1, stronger effect = lower value 0.979 | locus YLL026W, stronger effect = lower value 0.982 | locus YLL041C, strain sdh2, stronger effect = lower value 0.978 | locus YLR027C, strain aat2, stronger effect = lower value 1 | locus YLR039C, strain RIC1, stronger effect = lower value 0.902 | locus YLR058C, strain SHM2, stronger effect = lower value 0.961 | locus YLR102C, strain apc9, stronger effect = lower value 0.979 | locus YLR113W, strain HOG1, stronger effect = lower value 1 | locus YLR221C, strain rsa3, stronger effect = lower value 0.992 | locus YLR258W, strain gsy2, stronger effect = lower value 0.981 | locus YLR262C, strain YPT6 (second series), stronger effect = lower value 0.982 | locus YLR262C, strain YPT6, stronger effect = lower value 0.916 | locus YLR268W, strain sec22, stronger effect = lower value 0.997 | locus YLR320W, strain mms22, stronger effect = lower value 0.982 | locus YLR330W, strain CHS5, stronger effect = lower value 0.983 | locus YLR342W, strain FKS1 (second series), stronger effect = lower value 1.02 | locus YLR342W, strain FKS1, stronger effect = lower value 0.99 | locus YLR357W, strain rsc2, stronger effect = lower value 0.977 | locus YLR370C, strain arc18, stronger effect = lower value 0.987 | locus YLR371W, strain rom2, stronger effect = lower value 0.981 | locus YLR384C, strain iki3, stronger effect = lower value 0.983 | locus YLR418C, strain cdc73, stronger effect = lower value 1 | locus YML016C, strain PPZ1, stronger effect = lower value 0.978 | locus YML032C, strain rad52, stronger effect = lower value 0.945 | locus YML120C, strain ndi1, stronger effect = lower value 0.992 | locus YML124C, strain tub3, stronger effect = lower value 0.994 | locus YMR058W, strain fet3, stronger effect = lower value 0.969 | locus YMR078C, strain ctf18, stronger effect = lower value 0.958 | locus YMR125W, strain sto1, stronger effect = lower value 0.973 | locus YMR129W, stronger effect = lower value 0.993 | locus YMR205C, strain PFK2, stronger effect = lower value 0.977 | locus YMR223W, strain ubp8, stronger effect = lower value 1 | locus YMR231W, strain pep5, stronger effect = lower value 0.968 | [2] 1.01 | locus YNL067W, strain RPL9B, stronger effect = lower value 1.01 | locus YNL071W, strain lat1, stronger effect = lower value 0.979 | [3] 0.945 | locus YNL183C, strain NPR1, stronger effect = lower value 0.972 | locus YNL209W, strain ssb2, stronger effect = lower value 0.989 | locus YNL233W, strain BNI4, stronger effect = lower value 1.02 | locus YNL248C, strain rpa49, stronger effect = lower value 0.967 | locus YNL250W, strain rad50, stronger effect = lower value 0.98 | locus YNL271C, strain bni1, stronger effect = lower value 0.976 | locus YNL298W, strain CLA4, stronger effect = lower value 0.962 | locus YNL307C, strain MCK1, stronger effect = lower value 0.978 | locus YNL322C, strain KRE1 (second series), stronger effect = lower value 0.995 | locus YNL322C, strain KRE1, stronger effect = lower value 0.981 | locus YNR049C, strain mso1, stronger effect = lower value 0.976 | locus YNR052C, strain pop2, stronger effect = lower value 0.989 | locus YOL006C, strain TOP1, stronger effect = lower value 0.934 | locus YOL012C, strain htz1 0.856 | locus YOL147C, strain pex11, stronger effect = lower value 0.969 | locus YOR001W, strain rrp6, stronger effect = lower value 0.962 | locus YOR061W, strain CKA2, stronger effect = lower value 0.964 | locus YOR069W, strain VPS5, stronger effect = lower value 0.988 | locus YOR070C, strain gyp1, stronger effect = lower value 0.982 | locus YOR080W, strain dia2, stronger effect = lower value 0.983 | locus YOR083W, strain WHI5, stronger effect = lower value 0.989 | locus YOR106W, strain vam3, stronger effect = lower value 0.99 | locus YOR136W, strain idh2, stronger effect = lower value 0.971 | locus YOR144C, strain elg1, stronger effect = lower value 0.996 | locus YOR184W, strain ser1, stronger effect = lower value 0.948 | locus YOR231W, strain MKK1, stronger effect = lower value 0.984 | locus YOR265W, strain rbl2, stronger effect = lower value 0.986 | locus YOR270C, strain vph1, stronger effect = lower value 0.925 | locus YOR290C, strain snf2, stronger effect = lower value 1 | locus YOR316C, strain cot1, stronger effect = lower value 0.982 | locus YPL051W, strain arl3, stronger effect = lower value 1.03 | locus YPL078C, strain atp4, stronger effect = lower value 0.985 | locus YPL106C, strain sse1, stronger effect = lower value 0.994 | locus YPL240C, strain hsp82, stronger effect = lower value 0.984 | locus YPL256C, strain CLN2, stronger effect = lower value 0.967 | locus YPR119W, strain clb2, stronger effect = lower value 0.99 | locus YPR141C, strain kar3, stronger effect = lower value 0.988 | locus YPR163C, strain tif3, stronger effect = lower value 0.985 | locus YPR167C, strain met16, stronger effect = lower value 0.982 | strain wtn01, stronger effect = lower value 0.967
